# Reference: the supplement of paper PMC3334620
# In all, about 33,000 sequences were measured (“E-score (-0.5 to 0.5)”: median about -0.01, highest 2% from about 0.26 on). This is one part of a sample in which the highest values are shown more often than they occur.
# Target: Ste12 (UniProt P13574)
# Assay: PBM E-score (8-mer binding enrichment) (E-score (-0.5 to 0.5)); higher = stronger / more preferred TF binding
# Conditions: protein concentration: 200 nM; construct: GST-DNA-binding domain
# Method: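 Universal 'all 10-mer' protein binding microarrays (Agilent AMADID 015681) probed with GST-tagged S. cerevisiae TFs (full-length or DBD) made by in vitro transcription/translation (PURExpress), about 100-200 nM. Bound TF was detected with fluorescent anti-GST. Each ungapped 8-mer (which stands for itself and its reverse complement) is scored by the PBM enrichment score (E-score), a modified Wilcoxon-Mann-Whitney statistic from -0.5 to +0.5, computed with the Universal PBM Analysis Suite. Scale: above 0.35 generally sequence-specific binding.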
# UniProt P13574, sequence (P13574 whole entry): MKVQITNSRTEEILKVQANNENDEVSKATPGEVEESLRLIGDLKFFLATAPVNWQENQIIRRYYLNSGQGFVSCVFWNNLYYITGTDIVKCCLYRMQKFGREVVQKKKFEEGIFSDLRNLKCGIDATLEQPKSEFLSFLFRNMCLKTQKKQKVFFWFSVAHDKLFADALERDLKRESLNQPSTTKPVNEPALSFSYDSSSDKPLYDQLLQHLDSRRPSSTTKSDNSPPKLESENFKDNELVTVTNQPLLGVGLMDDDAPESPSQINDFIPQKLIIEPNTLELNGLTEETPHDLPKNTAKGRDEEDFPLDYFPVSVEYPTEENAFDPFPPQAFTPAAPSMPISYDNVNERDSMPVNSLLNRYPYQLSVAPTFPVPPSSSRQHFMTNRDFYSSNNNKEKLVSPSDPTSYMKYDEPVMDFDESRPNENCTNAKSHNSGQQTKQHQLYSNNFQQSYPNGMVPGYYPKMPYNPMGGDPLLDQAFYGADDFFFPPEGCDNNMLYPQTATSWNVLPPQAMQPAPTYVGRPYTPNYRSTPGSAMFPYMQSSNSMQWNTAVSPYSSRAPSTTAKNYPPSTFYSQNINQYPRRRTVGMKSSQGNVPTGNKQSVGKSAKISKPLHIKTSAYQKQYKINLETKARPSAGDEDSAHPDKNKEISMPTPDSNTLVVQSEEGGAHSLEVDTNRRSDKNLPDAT
row,Sequence,PBM E-score
1,AACTCCGC,-0.0808
2,GTGAAAAC,0.0815
3,ATGTTTAA,0.0895
4,GCAATAAA,0.279
5,GGTAACAC,0.0298
6,CGTATAAC,-0.0972
7,AACTATGG,-0.0761
8,ACAGCGAG,-0.00798
9,AAACCGCG,0.287
10,TGAGGTAA,0.128
11,GTTGAAAA,0.206
12,GCACAGCA,-0.102
13,AACCCCCG,-0.133
14,AGTATAAA,0.228
15,AAAAATAT,0.339
16,ATGTAACA,0.288
17,GTCTCTCA,-0.184
18,CAACATGA,0.0787
19,TTGGAAAA,0.177
20,AAATGATC,-0.0582
21,GCATTTTA,0.165
22,AATTGAAC,-0.0364
23,CTGTCAAG,-0.2
24,AAAAATAA,0.229
25,ACAATTAT,0.212
26,AAGGGAGG,-0.0233

row,Sequence,PBM E-score
1,GTATCAAC,0.122
2,TCATTTCA,0.242
3,AAATTTTG,0.0681
4,CGAAAAAC,0.0959
5,TATCTTCA,0.15
6,CAACTTGA,0.0746
7,CTTCACAA,-0.0638
8,TGGGCCAA,-0.177
9,CTTGAGGC,-0.184
10,ACTAGCTA,-0.0308
11,GCTCAGCA,-0.0833
12,CCGCCAGG,-0.206
13,GTAATTTA,0.223
14,AACTCAGC,0.109
15,ATGTTTTA,0.374
16,CAAACCCA,0.262
17,GCCGCGGC,0.29
18,ATCATTAA,0.298
19,CGGGTTTC,0.323
20,CTGTTTCA,0.484
21,ATTTGTTC,0.266
22,AAAATAAC,0.2
23,CTTTAGTC,-0.0859
24,CATTCATC,0.125
25,AGAAACAT,0.32
26,AAACATTC,0.12

row,Sequence,PBM E-score
1,GTTCCGAA,0.137
2,CGAGACAA,0.0198
3,AACGATTC,-0.0106
4,CAAATCGA,0.0344
5,ACTATAAT,0.274
6,AACAAAGC,0.294
7,CCATTTTC,0.0892
8,CTAGTGTA,0.129
9,TATAAAGA,0.0307
10,AAATGAAG,0.257
11,AAGAGATA,-0.0137
12,GCACCAGC,-0.101
13,ACAACTGA,0.293
14,CTCTTAAG,-0.0926
15,ATGTTACA,0.297
16,ATACGGCG,0.15
17,CTGTCTCA,0.158
18,GCGGCAGA,-0.128
19,GTCGCGAA,-0.0274
20,AAGTAGCA,0.0754
21,ATGTTTCG,0.366
22,CGTGTTTA,0.0319
23,CCGAATAG,-0.0705
24,GAGGTAGC,-0.239
25,AAGCTCAG,-0.179
26,GCAAAGCC,-0.185

row,Sequence,PBM E-score
1,CATATAAA,0.0963
2,GAAAAGCA,0.0143
3,CTTTGCAC,-0.0246
4,GCCAGGTA,-0.127
5,ATTGTAGC,0.0213
6,CAATCCCG,0.321
7,CATGAAAC,0.484
8,CTATGAAG,0.0327
9,CTTCACCC,0.0896
10,ATAGGATG,0.149
11,ATCTGATG,0.109
12,AAAGTACC,-0.0428
13,GAGTTTCA,0.407
14,GAAATTAA,0.294
15,CAGCGACC,-0.0234
16,GAAACCCA,0.246
17,ATGTATCC,0.0246
18,AGGTGAAA,0.235
19,CTAACCTC,-0.0539
20,TATTTTAA,0.301
21,ATACACAC,-0.0713
22,CGATGAAC,0.124
23,AAATATGT,0.226
24,ACATAGGA,-0.0111
25,ATAATACA,0.318
26,AAAACGGA,0.273

row,Sequence,PBM E-score
1,GAGTGAAA,0.204
2,AGGGCCAC,-0.202
3,TCTTTCAA,0.0772
4,TCGGAAAA,0.275
5,TCATGAGA,0.0861
6,ATTAATTG,0.237
7,ATAAACTC,0.125
8,CAACAGCA,0.021
9,ATTATCCC,0.0652
10,CCAAAAAC,0.216
11,AGCAAACC,0.194
12,AAGATCAC,-0.0426
13,CATTTCCC,0.295
14,GTAACAGA,0.334
15,CACGGGCG,0.00735
16,AGTTAAAT,0.163
17,CTTTAAAG,-0.0155
18,CAACATCA,0.0676
19,ATGTCTCG,-0.114
20,AGAACAAG,0.0467
21,AGTATATA,0.295
22,ACTAGAAT,0.277
23,CCGGCTAC,0.0776
24,ACGCTTGG,-0.293
25,ATTAAATC,0.248
26,AATTTTAA,0.318

row,Sequence,PBM E-score
1,ATTAATGG,0.219
2,GCCTGTTA,0.00489
3,CTTTCAAA,0.246
4,TCACGGAA,0.135
5,AAAGATAC,0.0821
6,ATCGTTTC,0.35
7,AAAATTAG,0.31
8,CAGAAAAC,0.133
9,CCCGCGGC,0.224
10,ACGTAAAA,0.161
11,CCCTCCAC,-0.0433
12,CCCCCCCG,-0.257
13,ACTTTCAT,-0.0303
14,AATTAAAA,0.308
15,AAAATGAA,0.27
16,AATTGAGT,0.195
17,CCTCTTGC,0.0254
18,GGTTGAGA,-0.103
19,CCCAGGTC,-0.207
20,ATACGTTG,-0.0291
21,CTAACAGA,0.153
22,TACCAGCA,-0.0129
23,GGATGAAA,0.395
24,ATAATTTA,0.357
25,ACAACTTA,0.053
26,ATGAGACA,0.338

row,Sequence,PBM E-score
1,ATACCAGG,0.0311
2,ATGGGAAG,-0.0232
3,ATGTTTGC,0.0377
4,AGAACTCA,0.117
5,AAACACGA,0.129
6,AACGTGGT,-0.0847
7,CCAAAATA,0.21
8,CTCCCCTA,-0.0541
9,TCCTGGCA,-0.0322
10,ACAACTGG,-0.0989
11,AAACTAGT,0.123
12,AATCGACA,0.248
13,CACCATAG,-0.041
14,AACAGCGC,-0.0225
15,TGTTAAAA,0.168
16,TCTTAAAA,0.156
17,CCCTTCAC,-0.0106
18,AAAAAAGA,0.182
19,ATTTATTG,0.0911
20,GCGCGCGA,0.154
21,CGCGCGCA,0.208
